# Test results taken from PMC4081100, “A DNA-binding-site landscape and regulatory network analysis for NAC transcription factors in Arabidopsis thaliana”.
# Key:
# Assay in all cases: universal protein binding microarray (PBM); transcription factors of Arabidopsis thaliana; high values mean tight binding
# GST-ANAC092(1-176) = biological target: T1, GST-ANAC092(1-176) (Arabidopsis thaliana, UniProt Q9FKA0 1-176); details: protein: recombinant; tags: GST; chain copies: 2; dsDNA, one strand shown
# T1 sequence: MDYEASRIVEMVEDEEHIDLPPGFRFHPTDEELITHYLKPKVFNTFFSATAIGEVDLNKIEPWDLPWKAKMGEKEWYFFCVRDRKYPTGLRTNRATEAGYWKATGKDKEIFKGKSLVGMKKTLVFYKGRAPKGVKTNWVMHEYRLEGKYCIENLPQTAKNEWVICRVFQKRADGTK
# In short: (§1)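 GST-tagged proteins (NAC-domain, full-length or DNA-binding-domain) were induced in cells, with zinc acetate supplied for zinc-finger proteins, then purified on glutathione–Sepharose 4B. Each was tested in duplicate at 200 to 500 nM final on custom all-10-mer Agilent 4 × 180K arrays rendered double-stranded by primer extension. The binding value is the normalised enrichment score (E-score) across gapped and ungapped 8-mers.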
# GST-NTL6(1-168) = GST-NTL6(1-168) (Arabidopsis thaliana, UniProt Q9SCK6 1-168); details: protein: recombinant; tags: GST; chain copies: 2; dsDNA, one strand shown
# In short: as §1
# GST-ANAC055(1-171) = biological target: T2, GST-ANAC055(1-171) (Arabidopsis thaliana, UniProt Q9LDY8 1-171); details: protein: recombinant; tags: GST; chain copies: 2; dsDNA, one strand shown
# T2 sequence: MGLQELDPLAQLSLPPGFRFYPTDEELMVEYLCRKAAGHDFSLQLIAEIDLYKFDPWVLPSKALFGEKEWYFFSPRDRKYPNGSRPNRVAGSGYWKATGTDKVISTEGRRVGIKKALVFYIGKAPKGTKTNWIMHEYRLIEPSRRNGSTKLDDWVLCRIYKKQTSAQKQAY
# In short: as §1
# GST-ATAF1 NAC domain = biological target: T3, GST-ATAF1 NAC domain (Arabidopsis thaliana, UniProt Q39013 7-158); details: protein: recombinant; tags: GST; chain copies: 2; dsDNA, one strand shown
# T3 sequence: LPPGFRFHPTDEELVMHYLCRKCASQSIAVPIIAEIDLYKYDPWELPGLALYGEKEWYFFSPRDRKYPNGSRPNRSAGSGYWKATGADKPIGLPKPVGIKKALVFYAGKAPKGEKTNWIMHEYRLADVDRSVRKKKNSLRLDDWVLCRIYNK
# In short: as §1
# [1] = biological target: T4, GST-ANAC092(1-285) full length (Arabidopsis thaliana, UniProt Q9FKA0 1-285); details: protein: recombinant; tags: GST; chain copies: 2; dsDNA, one strand shown
# T4 sequence: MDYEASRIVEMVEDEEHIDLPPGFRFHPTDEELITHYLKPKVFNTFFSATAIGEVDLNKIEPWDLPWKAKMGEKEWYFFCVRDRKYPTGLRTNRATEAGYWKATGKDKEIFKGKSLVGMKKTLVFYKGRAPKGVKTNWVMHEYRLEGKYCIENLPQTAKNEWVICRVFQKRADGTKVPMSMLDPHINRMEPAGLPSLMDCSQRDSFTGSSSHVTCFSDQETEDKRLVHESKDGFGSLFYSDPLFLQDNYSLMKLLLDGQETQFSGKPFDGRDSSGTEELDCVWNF
# In short: as §1
# GST-NST2(1-184) = biological target: T5, GST-NST2(1-184) (Arabidopsis thaliana, UniProt Q9M274 1-184); details: protein: recombinant; tags: GST; chain copies: 2; dsDNA, one strand shown
# T5 sequence: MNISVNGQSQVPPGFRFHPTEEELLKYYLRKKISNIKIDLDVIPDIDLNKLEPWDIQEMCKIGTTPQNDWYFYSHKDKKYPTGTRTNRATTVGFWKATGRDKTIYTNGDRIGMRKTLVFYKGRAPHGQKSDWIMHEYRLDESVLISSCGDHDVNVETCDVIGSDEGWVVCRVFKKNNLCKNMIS
# In short: as §1
# GST-SND1(1-203) = biological target: T6, GST-SND1(1-203) (Arabidopsis thaliana, UniProt Q9LPI7 1-203); details: protein: recombinant; tags: GST; chain copies: 2; dsDNA, one strand shown
# T6 sequence: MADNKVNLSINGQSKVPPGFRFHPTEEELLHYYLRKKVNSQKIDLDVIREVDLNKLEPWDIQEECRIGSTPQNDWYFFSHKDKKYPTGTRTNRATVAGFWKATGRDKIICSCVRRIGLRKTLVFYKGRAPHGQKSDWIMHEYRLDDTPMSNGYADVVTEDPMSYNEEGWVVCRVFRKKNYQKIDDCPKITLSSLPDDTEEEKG
# In short: as §1
# GST-VND3 NAC domain = biological target: T7, GST-VND3 NAC domain (Arabidopsis thaliana, UniProt Q9FH59 12-162); details: protein: recombinant; tags: GST; chain copies: 2; dsDNA, one strand shown
# T7 sequence: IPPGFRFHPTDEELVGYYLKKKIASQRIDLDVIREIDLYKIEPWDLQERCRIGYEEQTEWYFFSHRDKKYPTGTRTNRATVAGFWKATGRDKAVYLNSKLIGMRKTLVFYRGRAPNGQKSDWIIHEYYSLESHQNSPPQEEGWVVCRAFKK
# In short: as §1
# GST-ANAC019 NAC domain = biological target: T8, GST-ANAC019 NAC domain (Arabidopsis thaliana, UniProt Q9C932 14-162); details: protein: recombinant; tags: GST; chain copies: 2; dsDNA, one strand shown
# T8 sequence: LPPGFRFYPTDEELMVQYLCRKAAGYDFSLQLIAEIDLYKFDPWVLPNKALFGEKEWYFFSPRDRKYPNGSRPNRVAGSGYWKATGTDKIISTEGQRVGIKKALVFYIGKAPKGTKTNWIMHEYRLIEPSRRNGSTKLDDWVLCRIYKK
# In short: as §1
# GST-WRKY1(266-371) = GST-WRKY1(266-371) (Arabidopsis thaliana, UniProt Q9SI37 266-371); details: protein: recombinant; tags: GST; dsDNA, one strand shown
# In short: as §1
# GST-NAP(1-166) = biological target: T9, GST-NAP(1-166) (Arabidopsis thaliana, UniProt O49255 1-166); details: protein: recombinant; tags: GST; chain copies: 2; dsDNA, one strand shown
# T9 sequence: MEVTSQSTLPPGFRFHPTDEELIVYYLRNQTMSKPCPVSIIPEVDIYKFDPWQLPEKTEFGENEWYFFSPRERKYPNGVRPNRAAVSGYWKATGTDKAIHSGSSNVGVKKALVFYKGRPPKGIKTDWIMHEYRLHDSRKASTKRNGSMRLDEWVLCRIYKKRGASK
# In short: as §1
# GST-NTL8 NAC domain = biological target: T10, GST-NTL8 NAC domain (Arabidopsis thaliana, UniProt Q9XIN7 14-156); details: protein: recombinant; tags: GST; chain copies: 2; dsDNA, one strand shown
# T10 sequence: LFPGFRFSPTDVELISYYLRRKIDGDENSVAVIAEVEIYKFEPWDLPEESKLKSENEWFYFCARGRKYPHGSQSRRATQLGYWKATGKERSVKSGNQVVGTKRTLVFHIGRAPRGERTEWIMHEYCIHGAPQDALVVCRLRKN
# In short: as §1
# GST-VND7 NAC domain = biological target: T11, GST-VND7 NAC domain (Arabidopsis thaliana, UniProt Q9C8W9 9-158); details: protein: recombinant; tags: GST; chain copies: 2; dsDNA, one strand shown
# T11 sequence: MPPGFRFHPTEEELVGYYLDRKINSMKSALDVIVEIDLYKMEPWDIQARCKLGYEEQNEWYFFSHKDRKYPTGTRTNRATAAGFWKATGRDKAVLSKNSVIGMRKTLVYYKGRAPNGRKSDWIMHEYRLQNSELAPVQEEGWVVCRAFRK
# In short: as §1
# GST-NTL6(1-168), sequence (Q9SCK6 1-168): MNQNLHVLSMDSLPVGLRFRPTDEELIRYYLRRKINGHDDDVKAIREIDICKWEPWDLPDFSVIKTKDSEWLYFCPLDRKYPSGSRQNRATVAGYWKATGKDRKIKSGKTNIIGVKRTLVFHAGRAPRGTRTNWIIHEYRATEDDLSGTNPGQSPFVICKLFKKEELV
# GST-WRKY1(266-371), sequence (Q9SI37 266-371): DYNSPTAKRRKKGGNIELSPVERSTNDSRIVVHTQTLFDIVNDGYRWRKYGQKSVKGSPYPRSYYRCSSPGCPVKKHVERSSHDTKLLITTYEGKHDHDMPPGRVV
Sequence,binding signal (GST-ANAC092(1-176)) [E-score],binding signal (GST-NTL6(1-168)) [E-score],binding signal (GST-ANAC055(1-171)) [E-score],binding signal (GST-ATAF1 NAC domain) [E-score],binding signal [1] [E-score],binding signal (GST-NST2(1-184)) [E-score],binding signal (GST-SND1(1-203)) [E-score],binding signal (GST-VND3 NAC domain) [E-score],binding signal (GST-ANAC019 NAC domain) [E-score],binding signal (GST-WRKY1(266-371)) [E-score],binding signal (GST-NAP(1-166)) [E-score],binding signal (GST-NTL8 NAC domain) [E-score],binding signal (GST-VND7 NAC domain) [E-score]
ATTAAGTA,0.0822,0.441,0.182,0.215,0.144,0.231,0.267,0.131,,,,,
TCCGTCAA,,,,,,,0.063,0.105,0.0961,0.412,,,
ACGTTATC,0.384,,0.0511,0.17,0.431,0.299,0.423,0.208,,,0.162,,
GTCAATTA,,,0.0852,0.202,0.159,0.147,0.122,0.104,,0.42,,,
CAAGTCAG,,,,,0.11,,0.0706,0.0527,,0.417,,,
ACTTTCCT,,0.292,0.171,0.0923,0.0813,0.144,0.145,,,0.171,,0.4,0.121
CACTCAAC,0.4,0.0871,0.139,0.0909,0.424,0.237,0.243,0.089,0.151,,,,
AAGGAATG,0.153,0.422,0.0506,0.07,0.115,0.196,0.227,,0.0613,0.0844,,0.293,0.0905
TCACGCCA,0.436,,0.156,0.178,0.454,0.263,0.358,0.0902,0.223,,0.0509,,
GCTAAGTA,,0.429,,,,,0.121,0.0851,,,0.0551,,
CCAAGCAA,0.31,0.309,0.0877,0.0528,0.356,0.295,0.405,0.119,0.147,,,0.0676,
AAGTCATC,,0.233,0.0818,,0.213,0.089,0.242,,,0.406,0.0606,0.0978,0.11
GTTTCCTA,0.118,0.0734,0.133,0.212,0.179,0.169,0.106,0.179,0.158,,0.118,0.404,
ATAAGGAA,0.118,0.423,0.0899,0.129,0.217,0.136,0.201,0.152,,,,0.332,
GTCAAAAA,0.114,,,0.154,0.0617,0.121,0.216,,0.0995,0.442,,0.0654,0.0546
AGGGAAAC,0.0845,0.115,,0.0887,0.071,,0.0839,0.0608,0.0754,,0.14,0.482,
